# Assay results reported in the supplement of paper PMC12636033.
# ± gives the standard deviation of the averaged measurements. The full ranking holds about 33,000 sequences; the median of “E-score (rank enrichment, -0.5 to 0.5)” is about -0.0075, and the highest 2% start at about 0.23. What follows is part of a selection rich in the highest values, with near analogues and random picks from the rest.
# Test system: WT Max(13-93) synthetic (M65Nle)
# Test: PBM 8-mer E-score (E-score (rank enrichment, -0.5 to 0.5)); higher = stronger preferential binding
# Experimental: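 Protein binding microarray (universal PBM chip covering all 10-mers in fixed probe flanks) with chemically synthesized human Max(13-93) bHLH-LZ analogs (not full-length Max) bearing noncanonical residues (hArg, Tha, Aib, Nle at 65) and aromatic Cys staples. Read-out per 8-mer (and its reverse complement): E-score (rank-based enrichment, -0.5 to 0.5) and Z-score of median probe intensity.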
row,Sequence,PBM 8-mer E-score
1,GCATGGTA,0.185 ± 0.032
2,GCGGTGAC,-0.146 ± 0.14
3,ATGACAAT,0.264 ± 0.018
4,CCTCGATA,-0.157 ± 0.014
5,GTTTTGCA,0.108 ± 0.019
6,CAAATACG,0.138 ± 0.086
7,ATGGAGCC,-0.159 ± 0.086
8,CGATAAAA,0.0372 ± 0.13
9,CTAAATAA,0.119 ± 0.1
10,CCATGTTA,0.103 ± 0.095
11,ATTTTATA,0.229 ± 0.058
12,ATCACGCG,0.262 ± 0.0089
13,GCCTTGCC,-0.201 ± 0.024
14,CGCAGGCA,-0.131 ± 0.12
15,AAATGTGG,0.245 ± 0.048
16,CGTGTCTC,0.201 ± 0.035
17,CCGACGGA,-0.238 ± 0.0081
18,AGGTGCAT,0.139 ± 0.0098
19,AAGATACA,0.258 ± 0.015
20,CTCGAAAG,-0.184 ± 0.043
21,TGTGGAAA,0.249 ± 0.072
22,GAAATCAA,0.138 ± 0.029
23,GTGCCTCA,-0.133 ± 0.12
24,GAGCTGGA,-0.13 ± 0.0049
25,CCAACCGG,-0.267 ± 0.0078

row,Sequence,PBM 8-mer E-score
1,AGCCGAGG,-0.103 ± 0.058
2,GGCATGCA,0.0781 ± 0.042
3,CAACGTGA,0.259 ± 0.05
4,AACCACGT,0.392 ± 0.0086
5,AAGAACAT,0.2472 ± 0.0023
6,AAAGGCAA,0.225 ± 0.019
7,AAACATAA,0.244 ± 0.059
8,CTGTTAAC,-0.00712 ± 0.14
9,AGCACTCC,0.0118 ± 0.13
10,AATCTACG,-0.0669 ± 0.058
11,AAACCAGC,-0.182 ± 0.12
12,ACATGGCG,0.183 ± 0.026
13,CCAAACAG,-0.0488 ± 0.037
14,CGTGTGTA,0.24 ± 0.067
15,CACGTGAA,0.388 ± 0.053
16,ATGATAAA,0.181 ± 0.084
17,GTTTGATA,0.157 ± 0.13
18,GAACCAGC,-0.132 ± 0.07
19,ACGCGTGG,0.212 ± 0.03
20,ACATGGGA,0.135 ± 0.03
21,CAACATAA,0.167 ± 0.0094
22,GTGCATGA,0.265 ± 0.012
23,GACAACAC,0.025 ± 0.0086
24,CTTTCTAA,0.0817 ± 0.047
25,GCCCGGAC,-0.319 ± 0.01

row,Sequence,PBM 8-mer E-score
1,AGCTTCAA,0.106 ± 0.021
2,ACTACCAT,0.0905 ± 0.098
3,ATAACATC,0.187 ± 0.028
4,GACGTGGC,-0.0348 ± 0.019
5,ATATACAC,0.161 ± 0.055
6,ACTATATC,0.21 ± 0.015
7,ACAAGTGA,0.0895 ± 0.13
8,AGTGCGTG,0.0848 ± 0.032
9,GACCGATA,-0.0238 ± 0.067
10,GATTAAGA,0.182 ± 0.054
11,GAATTATA,0.128 ± 0.074
12,CCCGTGTC,0.0152 ± 0.049
13,CACGCGCA,0.149 ± 0.079
14,CTCCCAGA,-0.18 ± 0.049
15,AGGGTGTG,0.0713 ± 0.066
16,GACAACGC,0.1 ± 0.061
17,AAGCGTAG,-0.0452 ± 0.033
18,TACGGTCA,-0.0681 ± 0.052
19,AATGCGTA,0.0374 ± 0.047
20,ATTTACCG,0.17 ± 0.0023
21,ATACTATA,0.22 ± 0.019
22,GATCCACC,-0.171 ± 0.058
23,GACAATTA,-0.0274 ± 0.019
24,AAGGTTGA,0.14 ± 0.0094
25,ACTATATA,0.274 ± 0.0075

row,Sequence,PBM 8-mer E-score
1,AGGAGATA,0.0677 ± 0.065
2,CGTCGAAG,-0.152 ± 0.018
3,ACGTGATA,0.373 ± 0.04
4,GCTGGCCA,-0.0533 ± 0.076
5,AACAACAA,0.222 ± 0.06
6,GGTCCCAC,-0.0853 ± 0.11
7,CACGTTCA,0.163 ± 0.018
8,GAGAAATA,0.0631 ± 0.15
9,ATTGCGTA,0.188 ± 0.035
10,ATCTTTCG,0.0243 ± 0.034
11,CCGTGAGC,-0.142 ± 0.048
12,GTATGTTA,0.164 ± 0.091
13,ACATGCGG,0.14 ± 0.056
14,AAAATCAG,0.104 ± 0.15
15,CACTATAA,-0.0318 ± 0.027
16,CACGCGTG,0.349 ± 0.015
17,ACTGCGCT,0.0213 ± 0.097
18,ATAACAAC,0.265 ± 0.079
19,ATAATTAC,0.232 ± 0.019
20,GTATAAAA,0.2289 ± 0.0018
21,ATGCATGC,0.203 ± 0.04
22,ACGCGGAC,0.112 ± 0.0026
23,ATTATATC,0.247 ± 0.059
24,CTCTAATC,-0.0502 ± 0.086
25,ACCCTATC,-0.0509 ± 0.049

row,Sequence,PBM 8-mer E-score
1,CACGTAAA,0.13 ± 0.054
2,TATTGGCA,0.243 ± 0.034
3,ATGTAAAA,0.268 ± 0.011
4,AAATATAG,0.238 ± 0.099
5,GCCACTGA,-0.158 ± 0.074
6,GTAGTGAC,-0.0549 ± 0.095
7,AATTTATC,0.15 ± 0.049
8,ATAGCTAA,-0.104 ± 0.047
9,CCAGGAGC,-0.312 ± 0.0027
10,ACGCATGA,0.127 ± 0.021
11,AGAGTACG,-0.124 ± 0.0062
12,CATGTTGA,0.256 ± 0.1
13,ACCAGAAA,0.0691 ± 0.0064
14,AAACATGT,0.315 ± 0.018
15,CTGAAGGA,-0.0478 ± 0.038
16,ACGTAAAG,0.281 ± 0.033
17,CCCCCGTC,-0.0979 ± 0.09
18,CCCCTGGC,-0.127 ± 0.042
19,AATTCCCC,0.0165 ± 0.05
20,AAGTATAA,0.225 ± 0.069
21,AATTAAAG,0.184 ± 0.068
22,TATGCTGA,-0.0828 ± 0.1
23,TGAGCTCA,-0.206 ± 0.065
24,ATGCCCGC,0.00379 ± 0.056
25,AAGCGCGC,0.0137 ± 0.0014

row,Sequence,PBM 8-mer E-score
1,GTCAAGAA,0.12 ± 0.082
2,ATATAATA,0.256 ± 0.035
3,ACGTGTAA,0.35 ± 0.019
4,ATGGTAAT,0.24 ± 0.019
5,CGATATAG,-0.0681 ± 0.07
6,AAGCATGG,0.219 ± 0.031
7,CGTGCACA,0.176 ± 0.0077
8,GATTAAAC,0.0366 ± 0.087
9,ATGACAAG,0.119 ± 0.12
10,CATATTAG,0.15 ± 0.046
11,GGTATACA,0.0958 ± 0.069
12,CATAATTA,0.236 ± 0.025
13,GTGCTGGA,-0.0429 ± 0.077
14,AGTATTTA,0.186 ± 0.058
15,ACGGCGGC,-0.238 ± 0.059
16,AATAGGTA,0.195 ± 0.0039
17,CCCCTAGA,0.0696 ± 0.042
18,ATCATATA,0.204 ± 0.012
19,CACATAAC,0.108 ± 0.067
20,ACCAGGGA,0.0354 ± 0.19
21,CATGCTGC,0.183 ± 0.089
22,AAAACAAT,0.259 ± 0.0082
23,AATATGAA,0.279 ± 0.013
24,GGTCGGAA,-0.0727 ± 0.14
25,ATCACGCC,0.0823 ± 0.14

row,Sequence,PBM 8-mer E-score
1,GAACAACA,0.0194 ± 0.12
2,CTAGCGCC,-0.283 ± 0.024
3,ACCGTGTC,-0.0348 ± 0.1
4,ACTTGGCT,-0.128 ± 0.062
5,TCCGGTCA,-0.19 ± 0.054
6,CTATTAAA,0.173 ± 0.011
7,AATCATTA,0.223 ± 0.072
8,GGCACATA,-0.00374 ± 0.019
9,CGTTGCAA,-0.0452 ± 0.0072
10,GAAAACGA,0.0526 ± 0.057
11,ATATTTAC,0.23 ± 0.07
12,CATGATGA,0.233 ± 0.045
13,AATTCCCA,0.282 ± 0.0091
14,CCTGTGAA,-0.00915 ± 0.077
15,CCGTGTTC,0.034 ± 0.081
16,AAATGTTA,0.127 ± 0.032
17,AATGCATT,0.345 ± 0.024
18,ACGCACGC,0.205 ± 0.014
19,ATTAATTC,0.159 ± 0.18
20,CCTACACG,-0.0643 ± 0.072
21,GACGTGAA,-0.138 ± 0.057
22,GAAGGAGC,-0.0442 ± 0.0094
